Compounds with a hit are over-represented: about 12% of the library has one in this group of screens.
Shiga inhibitor – blocks Shiga toxin action in Vero cells; AID 2315; Vero cells, Shiga toxin protein synthesis inhibition reporter; actives 9.2% (n = 290,000); inhibition, % at 38.7 µM; in the data active means inhibition mostly above about 28%, no sharp cut-off; inactive means mostly below about 43%; further: 0% is about no effect
NS1 function inh – blocks influenza NS1 protein function; AID 2326; actives 0.4% (n = 270,000); Potency, µM (doses to about 46.1 µM), without a hit: at the top dose activity, positive = more growth; further: potency means the concentration at half of the fitted maximal effect; actives are rising curves; nearly all actives have a fitted effect of over 50% in size
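OD600 was taken as the measure of yeast growth restored by compound in an NS1-expressing S. cerevisiae strain. Cells had been washed out of glucose medium and diluted 1:100 into galactose -URA medium, pH 6.0.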
Cycloheximide cs – counter-screen hit for Shiga toxin inhibitors, cycloheximide; AID 2314; max response, %; cell reporter, cycloheximide protein synthesis inhibition counterscreen; actives 12% (n = 300,000); in the data active means max response mostly above about 13%, no sharp cut-off; inactive means mostly below about 14%; further: read at 38.3 µM for the half of the compounds with a filed dose; 0% is about no effect
SARS PLpro yeast – inhibitors of SARS-CoV papain-like protease in yeast. S. cerevisiae expressing SARS-CoV PLpro, growth rescue. Potency, µM (titrated, usually from 32.9 µM), inactives show at the highest dose activity, positive = growth rescue, actives largely listed as activators. actives 0.19% (n = 330,000). AID 485353; further: potency means the concentration at half of the fitted maximal effect; 0% is about no effect; nearly all actives have a fitted effect of over 55% in size
The depositor's hits bear a star; ? = inconclusive; . = no result given; + = active, no number. Unless noted, the call rests on the fitted dose curve.

SMILES | Shiga inhibitor | NS1 function inh | Cycloheximide cs | SARS PLpro yeast
CC(=O)Nc1nnc(COc2ccc(Cl)cc2)s1 | 92* | . | 57* | 2%
c1ccc(OCc2ccc(CCCN3CCOCC3)cc2)cc1 | 28* | -9% | 26* | -2%
CC(C)(O)c1[nH]c2cc(C(F)(F)F)ccc2c1C(C)(C)O | 37* | -21% | 9 | -14%
O=C(Nc1ccccc1-c1ccccc1)C1CCCCC1 | -3 | -1% | -4 | 24%
CCC(=O)NC(=S)NNC(=O)c1ccc(O)cc1 | 24 | 4% | 23* | 1%
COc1cccc(C2=Nc3cccc4cccc(c34)N2)c1 | 16 | -4% | 14* | -27%
CCc1ccc(NC(=O)[C@H](C)NC(=O)C2CCN(C(=O)[C@@H](NC(=O)OC(C)(C)C)C(C)C)CC2)cc1 | 53 | 1% | 14* | 1%
O=C(NC(=S)NCCc1ccccn1)c1ccccc1 | 95* | . | 58* | 21%
CSC(=S)N/N=C(\C)c1ccccc1 | 50* | . | 28* | -2%
COCC(=O)Nc1ccc(C(C)C)cc1 | 110* | 7% | 37* | -6%
S=C1NC(c2ccccc2)=NCN1c1ccccc1 | 129 | -2% | 30* | 28%
Cc1cc(C(=O)CSc2cccc[n+]2[O-])c(C)n1-c1ccc(Br)cc1 | 91* | . | 35* | -1%
Cc1ccc(OCC(=O)N2CCN(C)CC2)c(Br)c1 | 93* | -1% | 21* | 0%
O=C(O)CCc1ccc(-c2ccc(Br)cc2)o1 | 39* | -222% | 9 | -28%
CCC[C@@H]1CCCO[C@@](C(=O)NCc2ccccn2)(C(F)(F)F)C1 | 14 | . | -4 | .
CCCCSc1cc(C)nc(N)n1 | 54* | -6% | 31* | 2%
O=C(N/N=C/c1ccccn1)c1cccc([N+](=O)[O-])c1 | 55* | -3% | 8.8* | 0%
O=C(c1cccc(Cl)c1)N1CCN(C2CCCCC2)CC1 | -11 | -7% | -2 | 5%
Cc1ccc(C2CC(c3cccs3)=NN2S(=O)(=O)c2ccc(C)cc2)cc1 (stereo not given) | 7 | -7% | 12 | -41%
Cc1cc(C(=O)CSc2nnc(-c3ccc(F)cc3)o2)c(C)n1CC1COc2ccccc2O1 (stereo not given) | 2 | 14% | -4 | 7%
O=C(Nc1nnc(SCc2cccnc2)s1)C1CC(=O)N(c2ccccc2)C1 (stereo not given) | -1 | 1% | -3 | -5%
O=C(NCc1ccccn1)c1cccs1 | 12 | 7% | 2 | 2%
CCOc1ccc(S(=O)(=O)NCCCn2ccnc2)cc1 | -10 | 7% | -3 | 0%
COC(=O)c1cn(NC(=O)Cc2ccccc2Br)c(=O)c2ccccc12 | -15 | . | 6 | 5%
Cc1ccc(C(=O)c2cc3c(cc2N)OCCO3)cc1 | 1 | -3% | -3 | 2%
SMILES | Shiga inhibitor | NS1 function inh | Cycloheximide cs | SARS PLpro yeast
O=C(NCc1cccc(F)c1)c1noc2c1CCCC2 | 54* | -2% | 39* | -4%
CCSc1nnc([C@H](Cc2c[nH]c3ccccc23)NC(=O)OC(C)(C)C)o1 | -3 | -4% | 1 | -2%
COc1cc(C(=O)Nc2ccncc2)c([N+](=O)[O-])cc1OC | -5 | 1% | 1 | 0%
O=C1CCC(CCC(=O)N2CCCC(C(=O)c3cccc(C(F)(F)F)c3)C2)=NN1 (stereo not given) | 15 | 0% | 11* | 0%
Cc1ccc(S(=O)(=O)NCc2cccc([N+](=O)[O-])c2)cc1 | . | -1% | . | .
O=C1C2C3C=CC(C2C(=O)N1c1cccc(O)c1)C1C2C(=O)N(c4cccc(O)c4)C(=O)C2C31 (stereo not given) | -5 | . | -1 | 1%
COc1cccc(Nc2ncnc3nc[nH]c23)c1 | 50* | 13% | 16* | 2%
CCn1c(C(=O)OC)cc2c1ccn2-c1ccc(F)cc1 | 113* | -54% | 54* | -37%
Cc1c(OCC(=O)NCCN2CCOCC2)ccc2c1oc(=O)c1ccccc12 | 11 | 3% | -2 | ?
O=C(Cn1cc([N+](=O)[O-])nc1[N+](=O)[O-])N1CCN(c2ccccc2)CC1 | -6 | 1% | 8 | -1%
CCOc1ccc(C(=O)Nc2cc(C)on2)cc1 | 73* | -17% | 31* | 5%
Cc1nc2ccccn2c1C(=O)CSc1ccccc1 | 38* | . | 31* | -3%
O=C(/C=C/c1cccs1)NC(=S)NNC(=O)c1ccccc1O | -9 | . | 9 | ?
CCN(CC(=O)NCc1ccc(Cl)cc1)C(=O)/C=C/c1ccc(Cl)c([N+](=O)[O-])c1 | -21 | 14% | -4 | -3%
COC(OC)c1ccnc(-c2ccc(OC(=O)c3ccccc3)cc2)n1 | 43 | . | 27 | -1%
Cc1nc2cc(N=NC3=C(O)CCCC3=O)ccc2s1 | 89* | 5% | 61* | -37%
O=C(CCn1c(=O)[nH]c2ccsc2c1=O)NCc1ccc(F)cc1 | -6 | . | -1 | -2%
COc1ccc([N+](=O)[O-])c(OC)c1C(=O)NC(=O)Nc1c(F)c(F)c(F)c(F)c1F | -4 | 7% | -3 | -1%
Cc1cc(S(=O)(=O)N2CCCCC2)ccc1OCC(=O)N1CCCC1 | 7 | 1% | -4 | 1%
Cc1ccn2c(NC(=O)c3ccccc3)c(-c3cccs3)nc2c1 | 34 | -2% | 12 | 3%
Cc1cc(N2CCCC2)ccc1/C=C1\NC(=S)N(C)C1=O | 28 | 1% | 21* | -1%
COc1cc(C)ccc1OCc1cc(C(=O)N(C)CCCN2CCOCC2)no1 | 96* | -8% | 55* | 1%
CCN(CC)CCN1C(=O)C(=O)/C(=C(/O)c2ccc(OC(C)C)cc2)C1c1cccs1 (stereo not given) | 85* | 0% | 45* | 0%
CC1COC(=O)O1 (stereo not given) | -3 | . | 4 | .
Cc1ccc(C(=O)Nc2ccc(SC(F)F)cc2)s1 | 109* | . | 51* | -5%
SMILES | Shiga inhibitor | NS1 function inh | Cycloheximide cs | SARS PLpro yeast
C/C(=N/Nc1ccccc1[N+](=O)[O-])c1ccc(C)c([N+](=O)[O-])c1 | -6 | 5% | 16* | 1%
Cc1cc(C)c(NC(=O)CS(=O)CC(=O)N2CCN(c3cccc(C)c3C)CC2)c(C)c1 (stereo not given) | -12 | -6% | -2 | 2%
COc1ccc2nc(SCC(C)=O)c(C#N)cc2c1 | 116* | 2% | 36* | 9%
O=C(NCc1ccccc1)C(c1ccccn1)N(C(=O)c1csnn1)c1ccccc1F (stereo not given) | 14 | 13% | -7 | 0%
COC(=O)COc1ccc(NC(=O)c2ccco2)cc1 | 22 | 1% | 16* | 0%
COc1ccc2nc(NC3=NC(C(=O)Nc4ccc(C)cc4)CC(=O)N3)nc(C)c2c1 (stereo not given) | -2 | 10% | 6 | 1%
CC(OC(=O)/C=C/c1ccco1)C(=O)Nc1cccc([N+](=O)[O-])c1 (stereo not given) | 27 | -6% | 1 | 15%
CC(=O)Nc1ccc(N2C(=O)c3cccc4c(O)ccc(c34)C2=O)cc1 | 4 | 8% | -4 | 1%
CN(C)CCCN(C(=O)c1ccc(S(=O)(=O)N2CCCCCC2)cc1)c1nc2c(F)cc(F)cc2s1 | . | . | . | -2%
Cc1cccc(N=C2NC(=O)/C(=C\c3cccs3)S2)c1 | 67* | 13% | 34* | -14%
O=S(=O)(NCc1ccco1)c1ccc2c(c1)Cc1ccccc1-2 | 41* | -5% | 48* | -1%
COc1ccc(CNC(=S)Nc2ccc(OC)cc2)cc1 | 33 | 13% | -2 | 11µM*
CCN(c1ccccc1)S(=O)(=O)c1ccc(C(=O)OC(C)C(=O)NCCC2=CCCCC2)cc1 (stereo not given) | -11 | 17% | -4 | -19%
COc1ccc(OCc2cc(/C=N\NC(=O)c3ccccc3)ccc2OC)cc1 | 72* | -36% | 33* | -3%
COc1ccc(N2CCCCn3c2nc2c3c(=O)n(C)c(=O)n2C)cc1 | 2 | -5% | -1 | 2%
O=c1[nH]c(NC2CCN(S(=O)(=O)c3ccccc3C(F)(F)F)CC2)nc2c1CCCC2 | -3 | -3% | -3 | -11%
